Source: PubChem BioAssay (Tox21)
Inconclusive results are not listed. The source made the active and inactive calls. Unless noted, the call rests on the fitted dose curve; in most records, active means well fitted curve in the direction sought with a large enough effect in the repeat runs; inconclusive means weak or mixed curves; inactive means no such curve, though single readings can be large; an effect the other way counts as inactive or inconclusive.

How the values were obtained:
[1] = qHTS assay for small molecule agonists of the p53 signaling pathway (AID 651631; calls by dose curve; further: nearly all actives have a fitted effect of over 15% in size)
Summary of the method: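 Agonist mode screen using a stably integrated beta-lactamase gene under p53 response elements in HCT-116 cells. Compound exposure lasts 16 h at 37 °C; fluorescence intensity is measured following 2 h FRET substrate loading.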

[2] = qHTS assay for small molecules that induce genotoxicity in human embryonic kidney cells expressing luciferase-tagged ATAD5 (AID 651632); further: nearly all actives have a fitted effect of over 15% in size
Summary of the method: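 Concentration-response screen for ATAD5 upregulation in HEK293T luciferase reporter cells; 16 hr treatment at 37C, then luminescence after 30 min with Amplite at room temperature.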

[3] = qHTS assay for small molecule agonists of the p53 signaling pathway - cell viability (AID 651633; calls by dose curve;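 further: p53RE-bla HCT reporter cells with a stable beta-lactamase p53 reporter; series mostly up to about 83 µM; nearly all actives have a fitted effect of over 30% in size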)
Summary of the method: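 Viability counter-read: CellTiter-Glo luminescence (30 min, room temperature) in the same p53RE-bla plates. These plates had been exposed to compounds for 16 h at 37 C.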

[4] = qHTS assay for small molecules that induce genotoxicity in human embryonic kidney cells expressing luciferase-tagged ATAD5 - cell viability (AID 651634; calls by dose curve; further: nearly all actives have a fitted effect of over 25% in size)
Summary of the method: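 15.5 hr compound or vehicle exposure of HEK293T cells expressing luciferase-tagged ATAD5 at 37C; live-cell protease activity is read by fluorescence after 30 min of CellTiter-Fluor.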

[5] = qHTS assay for small molecule disruptors of the mitochondrial membrane potential - cell viability (AID 720634; calls by dose curve;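 further: human HepG2 liver cancer cells; series mostly up to about 83 µM; nearly all actives have a fitted effect of over 20% in size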)
Summary of the method: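 In this qHTS format, HepG2 cells plated overnight were pinned with compound, incubated 1 hr, and assayed for ATP luminescence with CellTiter-Glo after m-MPI dye addition.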

[6] = qHTS assay for small molecule disruptors of the mitochondrial membrane potential (AID 720635)
Summary of the method: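 Mitochondrial membrane potential tracked with Mito-MPS dye, red aggregates (ex 540/em 590 nm) against green monomers (ex 490/em 535 nm). Compound treatment 1 hr at 37C, dye 30 min in HepG2.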

[7] = qHTS assay to test for compound auto fluorescence at 590 nm (red) in HepG2 cells (AID 720674)
Summary of the method: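 Red autofluorescence (Ex/Em 540/590 nm, Rose Bengal sodium equivalents) was measured in HepG2 cells, 2,000 per well in MEM plus 10% FBS, plated overnight at 37 C. Readings were taken 1 hr after adding 23 nL compound or DMSO, at 37 C and 5% CO2.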

[8] = qHTS assay to test for compound auto fluorescence at 460 nm (blue) in HEK293 cells (AID 720678)
Summary of the method: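 HEK293, 2,000 cells/well, 10% dialyzed FBS; attach 4-5 hr 37C; pin compound or DMSO; o/n 37C/5% CO2; fluorescence 405/460 nm; triamterene-equivalent units.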

[9] = qHTS assay to test for compound auto fluorescence at 590 nm (red) in HEK293 cells (AID 720679)
Summary of the method: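 Intensity at 540nm excitation and 590nm emission is reported as Rose Bengal sodium-equivalent autofluorescence. Measurements followed overnight exposure (37C, 5% CO2) of HEK293 cells, 2,000 per well, to 23 nL compound.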

[10] = qHTS assay to test for compound auto fluorescence at 535 nm (green) in HepG2 cells (AID 720675)
On the % scale 0 is the no-effect control and ±100 the full control effect.

Cc1ccc(S(=O)(=O)NC(=O)NC2CCCCCCC2)cc1
inactive: outcome [1] | outcome [2] | outcome [3] | Potency [4] | outcome [5] | Potency [6] | outcome [7] | outcome [8] | outcome [9]

C/C=C(\C)C(=O)OCC/C=C\CC
inactive: outcome [1] | outcome [2] | outcome [3] | Potency [4] | outcome [5] | Potency [6] | outcome [7] | outcome [8] | outcome [9]

C1=C\CC/C=C\CC/1
inactive: outcome [1] | outcome [2] | outcome [3] | Potency [4] | outcome [5] | Potency [6] | outcome [7] | outcome [10] | outcome [8] | outcome [9]

NC(=O)C1(N2CCCCC2)CCN(CCCC(=O)c2ccc(F)cc2)CC1
inactive: outcome [1] | outcome [2] | outcome [3] | Potency [4] | outcome [5] | Potency [6] | outcome [7] | outcome [10] | outcome [8] | outcome [9]

CCCCOC(=O)C(C)OC(=O)CCC (stereo unspecified)
inactive: outcome [1] | outcome [2] | outcome [3] | Potency [4] | outcome [5] | outcome [7] | outcome [10] | outcome [8] | outcome [9]

CCCCCC1Nc2cc(C(F)(F)F)c(S(N)(=O)=O)cc2S(=O)(=O)N1 (stereo unspecified)
inactive: outcome [1] | outcome [2] | outcome [3] | Potency [4] | outcome [5] | Potency [6] | outcome [7] | outcome [10] | outcome [8] | outcome [9]

O=C(CN1CCN(Cc2ccc3c(c2)OCO3)CC1)N1c2ccccc2Sc2ccccc21
inactive: outcome [1] | outcome [2] | outcome [3] | Potency [4] | outcome [5] | Potency [6] | outcome [7] | outcome [8] | outcome [9]

O=C(Nc1cccc(C2=NCCN2)c1)Nc1cccc(C2=NCCN2)c1
inactive: outcome [1] | outcome [2] | outcome [3] | Potency [4] | outcome [5] | Potency [6] | outcome [7] | outcome [10] | outcome [8] | outcome [9]

Nc1ccnc(=O)[nH]1
inactive: outcome [1] | outcome [2] | outcome [3] | Potency [4] | outcome [5] | outcome [7] | outcome [10] | outcome [8] | outcome [9]

Cc1ccccc1C(=O)N1CC/C(=N\OS(=O)(=O)O)c2ccc(Cl)cc21
inactive: outcome [1] | outcome [2] | outcome [3] | Potency [4] | outcome [5] | Potency [6] | outcome [7] | outcome [10] | outcome [8] | outcome [9]

CC(=O)c1ccc2c(c1)CCCC2
inactive: outcome [1] | outcome [2] | outcome [3] | Potency [4] | outcome [5] | Potency [6] | outcome [7] | outcome [10] | outcome [8] | outcome [9]

CN(C)CCCNCCC#N
inactive: outcome [1] | outcome [2] | outcome [3] | Potency [4] | outcome [5] | outcome [7] | outcome [10] | outcome [8] | outcome [9]

CCCCCCCCCOCC1CO1 (stereo unspecified)
inactive: outcome [1] | outcome [2] | outcome [3] | Potency [4] | outcome [5] | outcome [7] | outcome [8] | outcome [9]

CN[C@@H]1[C@H](O)[C@H](NC)[C@H]2O[C@@]3(O)C(=O)C[C@@H](C)O[C@H]3O[C@@H]2[C@H]1O
inactive: outcome [1] | outcome [2] | outcome [3] | outcome [5] | Potency [6] | fluorescence, relative to Rose Bengal [7] -0.0467% [at 18.6 µM] | fluorescence, % of fluorescein control [10] -0.162% [at 18.6 µM] | fluorescence, % of triamterene [8] -0.0174% [at 18.6 µM] | fluorescence, % of fluorescent control [9] 0.0398% [at 18.6 µM]

CCC(=O)c1ccc(O)cc1
inactive: outcome [1] | outcome [2] | outcome [3] | Potency [4] | outcome [5] | outcome [7] | outcome [10] | outcome [8] | outcome [9]

CC(C)(c1ccc(Oc2ccc3c(c2)C(=O)OC3=O)cc1)c1ccc(Oc2ccc3c(c2)C(=O)OC3=O)cc1
inactive: outcome [1] | outcome [2] | outcome [3] | outcome [5] | Potency [6] | outcome [7] | outcome [10] | outcome [8] | outcome [9]

CCCCC/C=C/CC(=O)OC
inactive: outcome [1] | outcome [2] | outcome [3] | Potency [4] | outcome [5] | outcome [7] | outcome [10] | outcome [8] | outcome [9]

FC(F)(F)c1ccc(Cl)cc1Cl
inactive: outcome [1] | outcome [2] | outcome [3] | Potency [4] | outcome [5] | outcome [7] | outcome [10] | outcome [8] | outcome [9]

CC(Cl)COP(=O)(OCC(C)Cl)OCC(C)Cl (stereo unspecified)
inactive: outcome [1] | outcome [2] | outcome [3] | Potency [4] | outcome [5] | outcome [7] | outcome [8] | outcome [9]

CCOC(=O)CC#N
inactive: outcome [1] | outcome [2] | outcome [3] | Potency [4] | outcome [5] | outcome [7] | outcome [10] | outcome [8] | outcome [9]

CCCCCCCCCCCCCCCC(=O)NCCO
inactive: outcome [1] | outcome [2] | outcome [3] | Potency [4] | outcome [5] | outcome [7] | outcome [10] | outcome [8] | outcome [9]

Cc1ccc2c(c1)c1c3n2CCNC3CCC1 (stereo unspecified)
inactive: outcome [1] | outcome [2] | outcome [3] | Potency [4] | outcome [5] | outcome [7] | outcome [8] | outcome [9]

OC[C@@H](O)[C@H](O)[C@@H](O)[C@@H](O)CO
inactive: outcome [1] | outcome [2] | outcome [3] | Potency [4] | outcome [5] | outcome [7] | outcome [10] | outcome [8] | outcome [9]

CCOC(=O)CCCCCCCCC(=O)OCC
inactive: outcome [1] | outcome [2] | outcome [3] | Potency [4] | outcome [7] | outcome [10] | outcome [8] | outcome [9]

CCCC(C)CC (stereo unspecified)
inactive: outcome [1] | outcome [2] | outcome [3] | Potency [4] | outcome [5] | outcome [7] | outcome [10] | outcome [8] | outcome [9]

O=C1c2ccccc2-c2ccccc21
inactive: outcome [1] | outcome [2] | outcome [3] | Potency [4] | outcome [5] | outcome [7] | outcome [10] | outcome [8] | outcome [9]
